Results on four molecules are retold here after PubChem BioAssay AID504905 (The Scripps Research Institute Molecular Screening Center, 2011).

The other results are listed elsewhere or left out. Calls of active or inactive are those of the source. No stated cut-off is given here; in the data, active means activation above about 17%; inactive means the rest.

This experiment deals with 5-hydroxytryptamine receptor 5A (Homo sapiens) (UniProt P47898). Kind of experiment: HTR5A agonists in cells, counter-screen for OPRM1-OPRD1 heterodimer agonist project, cell-based, luminescence (AID 504905).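 Further: 0% = vehicle-treated cells and 100% = reference agonist response.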 The conditions noted are these: HTR5A agonist counterscreen, at 9.3 µM, active compounds read high. For orientation: A counterscreen serves to expose hits that act by an unwanted route or on another target.
5-hydroxytryptamine receptor 5A (Homo sapiens), sequence (P47898 whole entry, looked up): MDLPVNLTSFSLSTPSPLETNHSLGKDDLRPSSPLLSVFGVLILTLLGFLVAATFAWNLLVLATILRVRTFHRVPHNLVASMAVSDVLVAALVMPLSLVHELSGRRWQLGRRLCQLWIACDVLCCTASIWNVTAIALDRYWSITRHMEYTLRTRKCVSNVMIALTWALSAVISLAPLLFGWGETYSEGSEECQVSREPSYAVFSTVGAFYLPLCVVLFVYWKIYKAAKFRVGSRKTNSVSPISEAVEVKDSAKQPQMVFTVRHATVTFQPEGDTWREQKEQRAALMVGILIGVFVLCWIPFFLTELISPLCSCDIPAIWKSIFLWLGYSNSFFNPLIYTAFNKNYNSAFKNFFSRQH
`COC1C(O)C(C)OC(OC2CCC3(C=O)C(CCC4C3CCC3(C)C(C5=CC(=O)OC5)CCC43O)C2)C1O` (centres undefined): the activation was 13.7% (inactive).

As to `CCC1(C)CC(CCNCc2ccc(N(C)C)cc2)(c2ccc(F)cc2)CCO1` (centres undefined), the activation is 0.44% (inactive).

For the molecule `C[C@]12CC[C@H](O)C[C@H]1CC[C@@H]1C2CC[C@]2(C)[C@@H](C3=CC(=O)OC3)[C@@H](O)C[C@]12O` (some centres undefined), the activation is -0.48% (inactive).

Consider `CCOC(=O)C1(CCc2ccccc2)CCN(Cc2ccco2)CC1`, for which the activation was 3.8% (inactive).
